Test results from PubChem BioAssay AID485346 (Sanford-Burnham Center for Chemical Genomics, 2010).
Out of some 330,000 compounds screened, about 10,000 (3%) were called active.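 Rule for the calls: active = inhibition of at least 50% at 8 µM in the primary screen; inactive = the rest.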 Only a selection was taken, and actives are over-represented in it overall.

target: Protein Mdm4 (Homo sapiens) + E3 ubiquitin-protein ligase Mdm2 (Homo sapiens) (UniProt O15151+Q00987); test: inhibitors of human Mdm2-MdmX association, primary screen, cell-based, luminescence, split luciferase, SaOS-2, uHTS (AID 485346); settings: SaOS-2 split-luciferase Mdm2/MdmX complementation, at 8 µM, stronger effect = higher value
Sequence (O15151 whole entry, looked up): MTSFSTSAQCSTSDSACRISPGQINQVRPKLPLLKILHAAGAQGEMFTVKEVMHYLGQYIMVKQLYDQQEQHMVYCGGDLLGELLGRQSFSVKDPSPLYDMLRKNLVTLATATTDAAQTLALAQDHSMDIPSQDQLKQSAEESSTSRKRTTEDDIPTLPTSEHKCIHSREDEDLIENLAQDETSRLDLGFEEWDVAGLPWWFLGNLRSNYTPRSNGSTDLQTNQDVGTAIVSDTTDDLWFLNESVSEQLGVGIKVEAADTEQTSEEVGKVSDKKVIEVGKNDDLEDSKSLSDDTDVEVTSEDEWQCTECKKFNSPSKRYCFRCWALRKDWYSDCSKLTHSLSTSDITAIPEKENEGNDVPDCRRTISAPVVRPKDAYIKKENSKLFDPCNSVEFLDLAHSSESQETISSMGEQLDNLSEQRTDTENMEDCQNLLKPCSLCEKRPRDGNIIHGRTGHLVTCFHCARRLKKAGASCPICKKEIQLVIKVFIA
Sequence (Q00987 whole entry, looked up): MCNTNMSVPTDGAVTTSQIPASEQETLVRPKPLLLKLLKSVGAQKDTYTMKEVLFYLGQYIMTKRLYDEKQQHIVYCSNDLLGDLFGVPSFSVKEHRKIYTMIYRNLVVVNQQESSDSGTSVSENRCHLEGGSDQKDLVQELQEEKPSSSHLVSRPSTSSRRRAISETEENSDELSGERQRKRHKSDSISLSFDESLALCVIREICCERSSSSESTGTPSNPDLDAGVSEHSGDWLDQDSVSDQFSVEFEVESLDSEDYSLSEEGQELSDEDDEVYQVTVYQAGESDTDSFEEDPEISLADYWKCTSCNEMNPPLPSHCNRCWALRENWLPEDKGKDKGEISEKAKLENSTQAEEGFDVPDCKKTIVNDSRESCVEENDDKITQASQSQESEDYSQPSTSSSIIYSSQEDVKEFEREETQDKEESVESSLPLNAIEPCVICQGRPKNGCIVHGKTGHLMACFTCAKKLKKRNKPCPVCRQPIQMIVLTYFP

inhibition, active:
Cc1cccc(N(C)C(=O)c2cc3c(=O)[nH]c4ccc(C)cc4c3s2)c1 60.9%
COc1ccc(/C=C/C(=O)Nc2ccc(C34CC5CC(CC(O)(C5)C3)C4)cc2)cc1OC 59.1%
COc1ccc(C(=O)/C=C/c2cccnc2)c(OC)c1 54.3%
COc1cc(SC)ccc1C(=O)Nc1nc(C)cs1 70.4%
CCN1/C(=C\c2ccc3ccccc3[n+]2CC)Sc2cc(C)ccc21 77.1%
COc1ccc(CNC(=O)C(c2ccc(O)cc2)N(Cc2ccco2)C(=O)c2snc(C(N)=O)c2N)cc1 (stereo unspecified) 54.5%
CCOc1ccc2nc(Cl)c(C3CC(c4ccccc4)=NN3C(=O)c3cccs3)cc2c1 (stereo unspecified) 95%
CC1=C(C)CC(C(=O)NNC(=O)c2ccccc2O)C(C(=O)O)C1 (stereo unspecified) 60.5%
CCCCNc1c(-c2cccc(Sc3ccc(OC)cc3)c2)nc2ccccn12 78.3%
COc1ccc(-c2cc(C(F)(F)F)nc(S(C)(=O)=O)n2)cc1OC 94.6%
Cc1noc(C)c1-c1ccc2ncnc(NC(C)c3ccco3)c2c1 (stereo unspecified) 83.9%
CCc1ccc2c(c1)C1(NN=C(c3ccccc3)S1)C(=O)N2 (stereo unspecified) 73%

inhibition, inactive:
Cc1c(C=O)c2ccccc2n1CCOc1ccccc1 11.3%
CCc1cc2c(=O)n(-c3ccccc3)c(SCC(=O)O)nc2s1 0.424%
COc1ccccc1-n1nnnc1SCC(=O)NC(=O)Cc1ccccc1 -11.3%
O=C1C=C(c2cc(C(F)(F)F)cc(C(F)(F)F)c2)C[C@@H](c2ccc3c(c2)OCO3)C1 15.2%
CC(C)(C)n1ncc2c(=O)n(Cc3c(Cl)cccc3Br)cnc21 10.5%
CCN(CCCNC(=O)C1CCN(S(=O)(=O)c2cnc[nH]2)CC1)c1ccccc1 37.3%
Cc1cc(NS(=O)(=O)c2ccc(NC(=O)c3cccc(OC(F)F)c3)cc2)nc(C)n1 -4.83%
Cc1c(NC(=O)CN(C)CC(=O)Nc2ccc(F)c(F)c2F)c(=O)n(-c2ccccc2)n1C 7.46%
CC(C)N1CCc2c(sc(NC(=O)Cc3ccccc3)c2C#N)C1 -40.8%
CCC(C)C(N=C1NS(=O)(=O)c2ccccc21)C(=O)N1CCC(C)CC1 (stereo unspecified) 11.7%
COc1ccc(C2C(C#N)=C(/N=C/N3CCOCC3)OC3=C2C(=O)CC(C)(C)C3)cc1OC (stereo unspecified) -7.65%
COC(=O)[C@@]1(C)[C@H]2C(=O)N(Cc3ccccc3)C(=O)[C@H]2[C@H]2CN=C(SCC3CC3)N21 16.2%
Cc1ccc(-c2ccc(/C=C(\C#N)C(N)=S)o2)c([N+](=O)[O-])c1 -46.3%
O=C(N/N=C/c1ccc(Cl)cc1)c1nc2ccc([N+](=O)[O-])cc2c(=O)[nH]1 6.69%
CC1CCN(C(=O)c2ccc(CSc3ccc(Cl)cc3)cc2)CC1 -14.2%
CCc1noc(C)c1C(=O)Nc1nc2ccc(OC)cc2s1 0.6%
CCc1cc2cc(OC)ccc2nc1SCC(=O)Nc1cc(OC)c(OC)cc1C(=O)O 17%
O=C(Cc1ccc(-n2c(=O)[nH]c3ccccc3c2=O)cc1)N1CCN(c2cccc(Cl)c2)CC1 -17%
Cc1c(C=O)c2ccccn2c1C(=O)c1ccncc1 22.9%
CCC1=Nc2cc(C(=O)NCCN3CCCC3)ccc2Sc2ccc(C)cc21 22.7%
Cn1c(C(=O)NCCc2ccsc2)cc2c(=O)n(C)c3ccccc3c21 -6.58%
CCOC(=O)c1cnn(Cc2ccccc2Cl)c1N -23.4%
Cc1cc(-c2ccc(S(=O)(=O)N3CCc4ccccc4C3)s2)on1 -2.71%
CCCCN(C)CCNC(=O)CSCc1ccc(C)cc1 7.69%
O=C(OCCN1CCOCC1)C1(c2ccccc2)CCCCC1 -8.86%
COc1ccc(CC(=O)NCC(=O)N/N=C/c2cc(Br)ccc2OC)cc1 41.6%
Nc1cccc2c1C(=O)N(Cc1nnc(-c3ccccc3Br)o1)C2=O 2.07%
O=C(NC1(C(F)(F)F)NC(=O)N(C2CCCCC2)C1=O)c1ccco1 (stereo unspecified) 1.56%
CC(C)Sc1nnc([C@H](Cc2ccccc2)NC(=O)OC(C)(C)C)o1 2.05%
CC(C)(C)OC(=O)NCCCCCC(=O)N/N=C/c1coc2ccccc2c1=O 19.7%
COc1cc(CC(=O)N/N=C/c2ccccc2)c([N+](=O)[O-])cc1OC 10.3%
CC(=O)Nc1ccc(NC(=O)COC(=O)c2ccccc2C(=O)c2ccccc2)cc1 2.79%
CCCCn1c(N)c(N(CCOC)C(=O)c2cccc(OCc3ccccc3)c2)c(=O)[nH]c1=O -6.7%
CCOc1ccc2[nH]c(=O)c(CN(CCCO)S(=O)(=O)c3ccc(F)cc3)cc2c1 -3.41%
CNC(=S)N/N=C/c1cn(Cc2ccc(C)cc2)c2ccccc12 42.2%
COc1ccc(-c2nn(C)c(=O)c3ccccc23)cc1CNC(=O)C1CCCCC1 13%
CC(=O)NC12CC3CC(C1)CC(C(=O)N1CCN(S(=O)(=O)c4cccs4)CC1)(C3)C2 14.8%
CCCN=C1N(C)C[C@@H]2[C@@H]3C(=O)N(Cc4ccccc4)C(=O)[C@@H]3[C@](C)(C(=O)OC)N12 -2.26%
O=C(NNC(=O)C1C2CCC(C2)C1C(=O)O)c1ccc(Cl)cc1 (stereo unspecified) -14%
O=C1NC(c2cc3c(cc2Cl)OCO3)Oc2ccccc21 (stereo unspecified) 2.99%
CN1CCN(CC#CCC2(O)c3ccccc3-c3ccccc32)CC1 16.2%
CC(=O)C1=C(O)C(=O)N(c2ccc(Br)cc2)C1c1ccc([N+](=O)[O-])cc1 (stereo unspecified) 16.7%
COCC1CCN(C(=O)C2CCC(=O)N(CC3CCCCC3)C2)CC1 (stereo unspecified) -3.42%
CCn1nc(C(=O)NNC(=O)C2CSC3(C)CCC(=O)N23)c2ccccc2c1=O (stereo unspecified) 25.6%
